The nature of assay [1]: inhibitors of E-selectin induction by TNFa, primary screen, imaging, HUVEC, immunofluorescence, MLSMR starter and 10KST1 sets (AID 487;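 active = visually confirmed hit in the image check and inhibition above 20%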;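 as to inhibition: signal is fraction of cell area covered by stained E-selectin grains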;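 as to nuclei count: 100% = median nuclei count of all wells on the same plate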). Particulars: HUVEC TNFalpha-induced E-selectin immunofluorescence imaging, at 2 µM; inhibition: stronger effect = higher value; nuclei count: measured here: cell number, toxicity.
Assay [2] can be described thus: DUSP6 inhibitors restoring Erk phosphorylation by chemical complementation, primary imaging in DUSP6-transfected HeLa (AID 609;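 active = compounds giving at least 50% inhibition in the cell-based MKP-3 phosphatase rescue imaging test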;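 as to inhibition: phospho-Erk level distribution per well compared with pooled transfected vehicle control wells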). Particulars: HeLa MKP-3 transfected, phospho-Erk imaging KS statistic, at 10 µM, cells stimulated with TPA for 15 min.
The target in assay [3] is Dual specificity protein phosphatase 6 (Homo sapiens) (UniProt Q16828). The assay is described as above. Particulars: HeLa MKP-3 transfected, phospho-Erk imaging KS statistic; at 10 µM; stronger effect = higher value; cells stimulated with TPA for 15 min.
Assay [4] concerns the target Voltage-gated potassium channel subunit beta-2 (Rattus norvegicus) (UniProt P62483). The assay is described as follows: KvBeta enzyme negative modulators, primary screen, biochemical, NADPH fluorescence (AID 622).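 Also: slope of raw intensity against log time taken from 70 to 1610 s.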 Conditions: recombinant KvBeta, 4-cyanobenzaldehyde reduction, at 10 µM, stronger effect = higher value.
Assay [5] shares this target. The assay is described as follows: KvBeta positive modulators, primary screen, biochemical, NADPH fluorescence (AID 623;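 active = NADPH fluorescence slope more negative than the mean of all samples by about 3 SD, 99.7% confidence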;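 also: fluorescence intensity change per second fitted from 20 to 320 s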). Particulars: Recombinant KvBeta, NADPH fluorescence decrease slope, 10 min; at 10 µM; stronger effect = lower value.
Assay [6] deals with Muscarinic acetylcholine receptor M4 (Homo sapiens) (UniProt P08173). Kind of assay: compounds altering M4/GIRK thallium flux, either direction, primary screen, M4 allosteric agonist project, cell-based, HEK293 M4/GIRK, BTC-AM (AID 625;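 active = fluorescence slope after compound addition differing from the mean of all tested samples at 99.7% confidence, mostly higher but some lower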;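 also: thallium influx through GIRK channels coupled to M4 in HEK293 cells with BTC-AM dye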). Particulars: at 10 µM, actives lie on both sides.
Assay [7] is described as follows: inhibitors of larval lipid processing in zebrafish, primary screen, whole organism, PED6 fluorescence, gall bladder and intestine (AID 686;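 active = a full or partial loss of lipid-probe fluorescence in the fish gall bladder, intestine or both, judged by eye; inactive = no fluorescence loss, or compound toxic to the fish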;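 also: larvae 5 to 7 days old with five fish per well; signal comes from phospholipase A2 cleavage of quenched PED6 carried via bile; overnight exposure to compound and PED6 before scoring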). Particulars: Zebrafish larvae PED6 lipid processing, fluorescence scoring; screened at 20 µM (by protocol).
Assay [8] can be described thus: inhibitors of Chlamydomonas gravitaxis, primary screen, whole organism, Chlamydomonas reinhardtii, WT vs cilia-less mutant, absorbance, 96-well (AID 463189;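 active = inhibition at or above 50% relative to wild type and mutant plate controls; inactive = inhibition below 50%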;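 also: 0% = wild type cc124 cells in DMSO and 100% = ciliumless bld1 mutant cells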). Particulars: OD600 absorbance, 2 days, at 10 µM, stronger effect = higher value.
The nature of assay [9]: inhibitors of mutant huntingtin aggregation, primary screen, imaging, exon1htt(103Q)mCFP cells, high-content imaging (AID 483;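 active = visual image review flags a hit and inhibition of aggregation exceeds 20%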;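 also: compound exposure lasted 3 days before fixation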;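 as to nuclei count: percent of the per-plate median nuclei count of sample wells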). Particulars: exon1htt(103Q)mCFP cell line, aggregate imaging, at 2 µM; inhibition of aggregation: stronger effect = higher value; nuclei count: measured here: cell count, toxicity.
Assay [10] has as its target Alpha-2C adrenergic receptor (Homo sapiens) (UniProt P18825). The assay is described as follows: modulators of alpha2C/GIRK thallium flux, primary screen, cell-based, HEK293 alpha2C/GIRK1/2 (AID 624;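 active = fluorescence slope after compound addition differing from the mean of all screened samples at 99.7% confidence, in either direction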;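 also: slope of fluorescence ratio to pre-addition baseline per second over 15 to 24 s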). Conditions: thallium flux BTC fluorescence, at 10 µM, actives lie on both sides.
The nature of assay [11]: inhibitors of Sendai virus-induced IRF3 signaling, primary screen, TLR/RLR signaling modifier project, cell-based, Sendai virus stimulus, luciferase, 10K MLSCN set (AID 602276;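 active = inhibition at or above 50% at 10 µM; inactive = inhibition below 50%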;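 also: firefly luciferase from ISG56 promoter only with Renilla not read in this screen; 0% = Sendai virus plus DMSO and 100% = medium plus DMSO without virus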). Conditions: HEK293 RL24 IRF3 luciferase reporter, at 10 µM, stronger effect = higher value.
Assay [12] can be described thus: inhibitors of poly I:C-induced TLR3 signaling, primary screen, cell-based, poly I:C stimulus, luciferase, 10K MLSCN set (AID 602277;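 active = inhibition of the reporter signal at or above 50%; inactive = inhibition below 50%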). Conditions: HEK293-TLR3 RL24 IRF3 luciferase reporter, at 10 µM, stronger effect = higher value.
Where [13] appears, read: measured here: cell density z-score.
[14] abbreviates: measured here: nuclear c-Myc green intensity z-score.
[15] abbreviates: measured here: nuclear pErk red intensity z-score, stronger effect = higher value.

Active and inactive are the calls of the source.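 The calls were made as follows, unless noted: active = fluorescence slope higher than the sample average by over 3 SD (cut at about -0.22 in these data, passing the limit was not always enough); inactive = the rest.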

Muscarinic acetylcholine receptor M4 (Homo sapiens), sequence (P08173 whole entry, looked up): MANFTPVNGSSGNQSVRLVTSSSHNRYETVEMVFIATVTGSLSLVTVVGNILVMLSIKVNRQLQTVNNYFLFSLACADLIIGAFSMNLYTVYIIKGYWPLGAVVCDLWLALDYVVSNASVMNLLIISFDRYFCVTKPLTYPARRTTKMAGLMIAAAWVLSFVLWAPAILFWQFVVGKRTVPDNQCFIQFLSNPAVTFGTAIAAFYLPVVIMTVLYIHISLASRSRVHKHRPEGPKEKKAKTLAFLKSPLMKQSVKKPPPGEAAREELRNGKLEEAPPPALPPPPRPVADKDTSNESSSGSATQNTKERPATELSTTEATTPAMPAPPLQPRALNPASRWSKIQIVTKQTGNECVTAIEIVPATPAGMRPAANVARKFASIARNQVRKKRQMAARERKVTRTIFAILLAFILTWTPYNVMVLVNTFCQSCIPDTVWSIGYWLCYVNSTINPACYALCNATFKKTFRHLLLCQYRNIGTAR
Dual specificity protein phosphatase 6 (Homo sapiens), sequence (Q16828 whole entry, looked up): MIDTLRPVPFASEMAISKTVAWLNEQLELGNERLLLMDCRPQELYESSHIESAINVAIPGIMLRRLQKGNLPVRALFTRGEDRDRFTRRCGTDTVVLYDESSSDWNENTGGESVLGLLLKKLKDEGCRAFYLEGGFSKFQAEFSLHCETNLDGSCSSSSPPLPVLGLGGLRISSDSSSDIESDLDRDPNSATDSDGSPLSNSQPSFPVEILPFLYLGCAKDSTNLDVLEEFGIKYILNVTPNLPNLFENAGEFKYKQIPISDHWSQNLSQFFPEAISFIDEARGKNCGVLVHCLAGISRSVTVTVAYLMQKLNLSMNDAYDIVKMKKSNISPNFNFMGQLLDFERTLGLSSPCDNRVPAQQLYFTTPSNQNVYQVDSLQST
Voltage-gated potassium channel subunit beta-2 (Rattus norvegicus), sequence (P62483 whole entry, looked up): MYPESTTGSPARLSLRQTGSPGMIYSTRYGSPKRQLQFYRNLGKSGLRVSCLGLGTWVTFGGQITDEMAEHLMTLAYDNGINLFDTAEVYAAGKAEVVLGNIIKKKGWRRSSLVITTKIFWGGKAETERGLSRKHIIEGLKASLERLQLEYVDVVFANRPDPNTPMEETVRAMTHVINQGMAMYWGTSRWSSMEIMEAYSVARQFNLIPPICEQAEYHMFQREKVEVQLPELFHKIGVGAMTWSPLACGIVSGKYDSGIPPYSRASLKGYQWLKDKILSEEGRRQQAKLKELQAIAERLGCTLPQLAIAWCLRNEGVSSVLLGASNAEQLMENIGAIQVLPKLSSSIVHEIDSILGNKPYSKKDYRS
Alpha-2C adrenergic receptor (Homo sapiens), sequence (P18825 whole entry, looked up): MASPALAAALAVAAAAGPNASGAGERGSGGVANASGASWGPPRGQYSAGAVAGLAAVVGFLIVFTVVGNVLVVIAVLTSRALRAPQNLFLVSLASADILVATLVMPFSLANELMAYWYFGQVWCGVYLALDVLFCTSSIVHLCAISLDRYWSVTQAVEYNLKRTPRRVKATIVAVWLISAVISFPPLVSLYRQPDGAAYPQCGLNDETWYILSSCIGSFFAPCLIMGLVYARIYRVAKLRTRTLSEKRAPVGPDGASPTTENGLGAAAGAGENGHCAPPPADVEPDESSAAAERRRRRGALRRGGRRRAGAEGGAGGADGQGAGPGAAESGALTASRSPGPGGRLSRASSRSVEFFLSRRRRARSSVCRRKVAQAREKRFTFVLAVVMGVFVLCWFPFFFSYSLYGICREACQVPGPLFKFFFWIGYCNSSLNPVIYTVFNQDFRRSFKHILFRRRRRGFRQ

With `COc1ccc(C(=O)NCC(=O)n2nc(C)cc2C)cc1OC`, the inhibition in assay [1] was -38.7% (inactive); in assay [3], 3.66% (inactive); in [8] it was -5.61% (inactive). Besides, the nuclei count in assay [1] stood at 95.9%. In addition, the z-score in assay [2] (setting [13]) is -0.145; in [2] (setting [14]) it was 0.45; in assay [2] (setting [15]), -1.73. Also, the fluorescence slope in assay [4] is -0.415 (inactive); in assay [6], 0.00491 (inactive). Further, the NADPH fluorescence slope in assay [5] is -1.8e-05 (inactive). For the same molecule, the result in [7] was inactive.
Regarding `CCC(=O)Oc1oc(-c2ccccc2)nc1C=Nc1ccccc1OC`, the inhibition in assay [1] is -41.7% (inactive); in assay [3] it was 9.39% (inactive); in assay [8], 10.5% (inactive). This molecule registered a nuclei count in assay [1] of 161%. In addition, the z-score in assay [2] (setting [13]) was 0.687; in [2] (setting [14]) it was 0.248; in assay [2] (setting [15]), 1.48. Also, the results for the fluorescence slope in assay [4] and in [6] were -0.381 (inactive) and 0.00681 (inactive), respectively. Besides, the NADPH fluorescence slope in assay [5] is -4.4e-05 (inactive). The molecule was called inactive in [7].
As to `CC1(C)CC(=O)C=C(N=CC2=C(O)CC(C)(C)CC2=O)C1`, the inhibition in assay [1] is -39.1% (inactive); in [3] it was 9.39% (inactive); in [8] it was 8.63% (inactive). In addition, in [1], the nuclei count amounted to 174%. Moreover, the z-score is -0.899 in [2] (setting [13]), 1.02 in [2] (setting [14]) and 0.848 in assay [2] (setting [15]). In addition, the fluorescence slope in [4] was -0.363 (inactive); in assay [6] it was 0.00557 (inactive). In addition, in [5], the NADPH fluorescence slope was -4.6e-05 (inactive). The result in [7] was inactive.
As for `CCCOc1cccc(CN2CCCCC2c2cccnc2)c1` (centres undefined), the inhibition is -33.4% (inactive) in assay [1], 5.57% (inactive) in [3] and -12.9% (inactive) in assay [8]. The molecule further had a nuclei count in assay [1] of 153%. For the same molecule, the z-score in [2] (setting [13]) was 0.13; in [2] (setting [14]), 0.714; in [2] (setting [15]), -0.468. Also, the fluorescence slope in [4] was -0.369 (inactive); in assay [6] it was 0.00674 (inactive). Further, the NADPH fluorescence slope in assay [5] is 1.8e-06 (inactive). For the same molecule, the result in assay [7] was inactive.
Consider `COc1ccc[nH]c1=O`, for which the values for the inhibition in assay [1], in [3] and in [8] were -53.5% (inactive), 11.3% (inactive) and 14.4% (inactive), respectively. For the same molecule, the nuclei count in assay [1] turned out to be 156%. Moreover, the z-score in assay [2] (setting [13]) was -0.586; in assay [2] (setting [14]) it was 0.536; in assay [2] (setting [15]), -1.08. Further, the fluorescence slope in assay [4] was -0.41 (inactive); in assay [6] it was 0.00623 (inactive). The NADPH fluorescence slope in [5] is -4.9e-05 (inactive). The outcome in [7] was inactive.
With `C1CCC2=NCCCN2CC1`, the inhibition of aggregation in assay [9] is 7.9% (inactive). Further, the results for the nuclei count in [9] and in [1] were 102% and 99.2%, respectively. Besides, the inhibition in assay [1] is -40.2% (inactive); in assay [11] it was 10.9% (inactive); in assay [12], 20.9% (inactive). The fluorescence slope in assay [4] is -0.37 (inactive). For the same molecule, in [5], the NADPH fluorescence slope was 4.2e-05 (inactive). In addition, the slope in assay [10] was 0.00592 (inactive).
On to `COc1cc(C)nc(Oc2ccc(=O)[nH]n2)n1`, for which the inhibition in assay [1] is -34.6% (inactive); in [3] it was 5.57% (inactive); in [8], 34.1% (inactive). The same molecule had a nuclei count in [1] of 147%. Further, the z-score in assay [2] (setting [13]) is -0.3; in [2] (setting [14]), 1.04; in assay [2] (setting [15]), -1.72. Further, the fluorescence slope in assay [4] was -0.296 (inactive); in assay [6], 0.00779 (inactive). Further, in assay [5], the NADPH fluorescence slope is -4e-05 (inactive). For the same molecule, in [7], the molecule was classed as inactive.
Consider `O=C(NC1CCCCC1)[C@H](O)[C@@H](O)C(=O)NC1CCCCC1`, for which the results for the inhibition in [1], in assay [3] and in assay [8] were -94% (inactive), 5.57% (inactive) and -2.73% (inactive), respectively. In assay [1], this molecule showed a nuclei count of 140%. Further, the values for the z-score in [2] (setting [13]), in assay [2] (setting [14]) and in assay [2] (setting [15]) were -1.12, 0.563 and 0.453, respectively. Moreover, the values for the fluorescence slope in assay [4] and in [6] were -0.381 (inactive) and 0.00717 (inactive), respectively. Moreover, the NADPH fluorescence slope in [5] is -4.7e-05 (inactive). Further, the call in [7] was inactive.
Take `O=C(CSc1nc2c(sc3ccccc32)c(=O)n1Cc1ccco1)NCC1CCCO1` (centres undefined): the fluorescence slope in assay [4] is -0.58 (inactive); in [6], 0.00708 (inactive). For the same molecule, the NADPH fluorescence slope in [5] is -4.5e-05 (inactive). In addition, the inhibition in [11] was 19.7% (inactive); in assay [12] it was 20.3% (inactive).
Take `CCCNC(=O)C1CN(S(=O)(=O)c2ccccc2)CCN1S(=O)(=O)c1ccccc1` (centres undefined): the fluorescence slope in assay [4] is -0.512 (inactive). Moreover, the NADPH fluorescence slope in assay [5] was -3.4e-05 (inactive). Moreover, the slope in [10] was 0.00614 (inactive). The figures for the inhibition in assay [11] and in [12] were 9.56% (inactive) and 19% (inactive), respectively.
For the molecule `O=C(C1CCN(S(=O)(=O)c2cnc[nH]2)CC1)N1CCN(c2ncccn2)CC1`, the fluorescence slope in assay [4] is -0.353 (inactive). Also, in assay [5], the NADPH fluorescence slope was -7e-05 (inactive). The slope in [10] was 0.00534 (inactive). Further, the call in [7] was inactive. For the same molecule, the inhibition was -35.5% (inactive) in assay [11] and 88.9% (active) in assay [12].
As for `O=C1[C@@H]2C(c3ccccc3Cl)=NO[C@@H]2C(=O)N1Cc1ccccc1`, the inhibition of aggregation in assay [9] was -2.9% (inactive). Also, the nuclei count was 90.6% in [9] and 213% in [1]. The inhibition in assay [1] was -238% (inactive); in assay [11], 9.22% (inactive); in assay [12], 12.2% (inactive). In addition, the fluorescence slope in assay [4] is -0.328 (inactive). Further, the NADPH fluorescence slope in [5] is -5.7e-05 (inactive). In addition, the slope in assay [10] was 0.00529 (inactive).
In the case of `CCOC(=O)c1cc(CC)sc1NC(=O)C1CC1`, the figures for the inhibition in [1], in assay [3] and in assay [8] were 5.7% (inactive), 1.75% (inactive) and -9.3% (inactive), respectively. Also, the nuclei count in [1] turned out to be 151%. The z-score in assay [2] (setting [13]) was 0.13; in [2] (setting [14]), -0.277; in assay [2] (setting [15]) it was 0.203. In addition, the values for the fluorescence slope in [4] and in [6] were -0.369 (inactive) and 0.0058 (inactive), respectively. For the same molecule, the NADPH fluorescence slope in [5] was -6.8e-05 (inactive). Besides, the call in assay [7] was inactive.
On to `CCCCCOc1ccc(Cl)cc1CN1CCOCC1`, for which the values for the inhibition in assay [1], in assay [3] and in assay [8] were -77.3% (inactive), 11.3% (inactive) and 126% (active), respectively. Moreover, the nuclei count in [1] amounted to 110%. The z-score in assay [2] (setting [13]) was -0.264; in assay [2] (setting [14]), 0.0743; in assay [2] (setting [15]) it was -0.781. The results for the fluorescence slope in [4] and in assay [6] were -0.434 (inactive) and 0.00599 (inactive), respectively. In addition, in [5], the NADPH fluorescence slope is -2.1e-05 (inactive). In addition, the result in assay [7] was inactive.
Regarding `CC(C)(C)C1CCc2onc(C(=O)Nc3cnn(Cc4ccc(F)cc4)c3)c2C1` (centres undefined), the fluorescence slope in [4] is -0.58 (inactive); in [6] it was 0.00687 (inactive). The NADPH fluorescence slope in assay [5] was 1.6e-05 (inactive). For the same molecule, the inhibition was 12% (inactive) in assay [11] and 19.7% (inactive) in [12].
For the molecule `O=C(NC1CCCCCC1)C1c2ccccc2C(=O)N1Cc1cccnc1` (centres undefined), the fluorescence slope in assay [4] is -0.575 (inactive). The NADPH fluorescence slope in assay [5] is 1.2e-05 (inactive). In addition, the slope in [10] is 0.00527 (inactive). Also, the values for the inhibition in assay [11] and in assay [12] were 1.87% (inactive) and 17.1% (inactive), respectively.
Take `CCCNCC(O)COc1ccccc1C(=O)CCc1ccccc1` (centres undefined): the inhibition in assay [1] was -137% (inactive); in [3], -4.44% (inactive); in assay [11], 9.47% (inactive); in assay [12] it was 42.6% (inactive). In addition, the nuclei count in assay [1] stood at 129%. In addition, the z-score in [2] (setting [13]) was -0.576; in [2] (setting [14]), 0.234; in assay [2] (setting [15]), 0.603. Also, the fluorescence slope in assay [4] is -0.521 (inactive). In addition, the NADPH fluorescence slope in assay [5] was -4.9e-05 (inactive). In addition, the slope in [10] is 0.00393 (inactive).
